An excerpt weighted towards active compounds, which were near 1.1% of everything screened.
S1P2 agonist: agonists of human S1P2 receptor. S1P2-expressing cell line, agonist reporter read-out. actives 0.46% (n = 97,000). O95136. activation, % at 4.5 µM; in the data active = activation above about 16%;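 also: 0% = vehicle low control and 100% = maximal reference agonist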
GALR2 ag: activates the human galanin receptor 2; actives 0.48% (n = 140,000); O43603; AID 803; GALR2-expressing cells, agonist activation read-out; activation, % (no concentration beside the values); in the data active = activation above about 5%, passing the limit was not always enough;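 also: 0% = vehicle buffer wells and 100% = reference agonist at full effect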
Target sequence (O43603 whole entry, looked up): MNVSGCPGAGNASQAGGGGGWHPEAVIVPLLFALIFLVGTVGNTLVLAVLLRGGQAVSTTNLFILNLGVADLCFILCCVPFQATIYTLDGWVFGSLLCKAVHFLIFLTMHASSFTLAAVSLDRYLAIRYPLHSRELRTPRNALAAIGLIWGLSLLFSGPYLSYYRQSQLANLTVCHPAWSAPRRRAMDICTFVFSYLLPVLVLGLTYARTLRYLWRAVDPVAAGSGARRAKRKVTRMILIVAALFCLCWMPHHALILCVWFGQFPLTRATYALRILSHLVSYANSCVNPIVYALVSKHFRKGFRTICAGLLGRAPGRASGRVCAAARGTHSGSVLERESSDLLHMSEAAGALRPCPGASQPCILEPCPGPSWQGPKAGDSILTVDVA
GALR2 blocker: GALR2 (human) receptor antagonism; O43603; GALR2-expressing cells, antagonist mode; inhibition, % at 4 µM; actives 0.39% (n = 140,000); AID 828;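 also: cells stimulated with galanin 1-16 at roughly its EC80; 0% = agonist challenge control and 100% = basal control without agonist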
S1P2 antag: antagonists of human S1P2 receptor; O95136; cell-based S1P2 antagonist assay, inhibition at 5 uM; inhibition, % at 5 µM; actives 0.21% (n = 97,000); in the data active = inhibition above about 45%;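 also: CRE beta-lactamase reporter cells expressing human S1P2 stimulated with S1P; 0% = agonist at EC80 alone and 100% = agonist plus reference antagonist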
GALR2 agon conf: confirmation of human galanin receptor 2 (GALR2) agonists. shares compounds with GALR2 ag. GALR2-expressing cells, agonist activation. activation, % at 5.6 µM. actives 10% (n = 460). AID 864; in the data active = activation above about 8.4%;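 also: 0% = buffer-only vehicle wells and 100% = full reference agonist response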
BLA act counter: activates beta-lactamase reporter in GALR2 agonist counterscreen. AID 865. shares compounds with GALR2 ag. actives 10% (n = 460). activation, % at 5.6 µM. CHO NFAT-bla reporter, beta-lactamase FRET activation;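 active = activation above the screen-wide mean activation plus 3 SD, cut at about 8% in these data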;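 also: 0% = DMSO with PBS wells and 100% = thapsigargin positive control wells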
GALR2 blk conf: confirmation of human galanin receptor 2 (GALR2) antagonists | shares compounds with GALR2 blocker | GALR2-expressing cells, antagonist mode, inhibition | inhibition, % at 4 µM | actives 60% (n = 480);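 also: cells stimulated with galanin at about its EC80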
BLA inhib ctr: beta-lactamase inhibition, GALR2 counterscreen; shares compounds with GALR2 blocker; CHO NFAT-BLA reporter, beta-lactamase FRET, thapsigargin-stimulated; inhibition, % at 4.2 µM; actives 36% (n = 480);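 active = inhibition above the mean inhibition across tested compounds plus 3 SD, cut at about 27% in these data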;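 also: 0% = 500 nM thapsigargin stimulated wells and 100% = unstimulated BSA only wells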
Starred values were filed as active, the others as inactive; . = no result shown. Rule as the data show it, unless noted: active = inhibition above about 27%; inactive = the rest.

SMILES	S1P2 agonist	GALR2 ag	GALR2 blocker	S1P2 antag	GALR2 blk conf	BLA inhib ctr	others
Cc1cc(Oc2ccc(C(F)(F)F)cc2[N+](=O)[O-])c2c3c(c(=O)oc2c1)CCCC3	.	-1	1	.	.	.
CCN(c1ccc(C(O)(C(=O)OC)C(F)(F)F)cc1)S(=O)(=O)c1ccccc1 (stereo not given)	.	16*	7	.	.	.	GALR2 agon conf=0;BLA act counter=-1
CN(C)CCc1nc2ccccc2c(=O)n1-c1ccccc1	4	32*	-15	-12	.	.	GALR2 agon conf=-1;BLA act counter=-1
CC(=O)OC1(c2ccc(C)cc2)CN2CCC1c1ccccc12 (stereo not given)	-4	-2	39*	2	17	14
N#Cc1cc2c(nc1SCC(=O)Nc1cc(Cl)ccc1Cl)C1CCN2CC1	14	11	3	-47	.	.	GALR2 agon conf=1;BLA act counter=1
CC(=O)OC(C)(C)/C=C/C(=O)[C@](C)(O)[C@H]1[C@H](O)C[C@@]2(C)[C@@H]3CC=C4[C@H](C[C@H](O)C(=O)C4(C)C)[C@]3(C)C(=O)C[C@]12C	.	-3	72*	.	87*	102*
C=CCn1c(O)c(/C=C2/C=CC=N2)c(=O)[nH]c1=O	.	-1	35*	.	25	10
O=C(Nc1nc(-c2ccccc2)c(-c2ccccc2)s1)c1ccc(S(=O)(=O)N(CCCl)CCCl)cc1	.	-1	0	.	.	.
COc1cc(/C=C/[N+](=O)[O-])ccc1O	.	-2	52*	.	55*	23
COCCNCCOc1ccc(C(C)(C)c2ccccc2)cc1	.	1	-9	.	.	.
CCOC(=O)c1c(NC(=O)C(c2ccccc2)c2ccccc2)sc2c1C1CCN2CC1	-2	1	9	-2	.	.
Cn1c(CN2CCN(C(=O)COc3ccccc3)CC2)nc2cc([N+](=O)[O-])ccc21	.	-1	3	.	.	.
Nc1cc(Cl)c2nonc2c1[N+](=O)[O-]	.	4	37*	.	35*	12

Compound activity as filed in PubChem.
